About 83,000 compounds went through this panel and 20% of them were active in at least one assay; those are over-represented in the sample as a whole.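 Results are percent growth after 48 hours of single-concentration exposure. 100 means growth as in untreated cells, lower positive values show inhibition; negative values down to -100 show cell death.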 A number with no mark means an inactive call. Active and inactive are the calls of the source. The calls were made as follows: active = growth percent below 10; inactive = the rest.

The subject of the experiment is OVCAR-8 ovarian. The experiment is described as follows: NCI-60 one-dose screen, 48 h (100 = growth as untreated, 0 = no growth, -100 = all killed). To be noted: 10 µM.
For `CCCOCC(O)CNCCN` (stereo unspecified), the growth was 102%.
The result for `CCCC(C)c1ccc(OCCCCCCN2CCNCC2)cc1` (stereo unspecified) reads 36.8%.
Take `Nc1cc(O)cc(O)c1`: the growth is 104%.
In the case of `Cc1cc(C(C)(C)CC(C)(C)C)ccc1OCCOCC[N+](C)(C)Cc1ccccc1` it was 18.7%; in that of `CC(C)c1[nH]nc2c(NCc3ccc(-c4ccccn4)cc3)nc(SCCN)nc12`, 10.9%.
Take `CC(=O)c1c(O)cc2c3c1OC(C)(C)C1CCC(C)(CC31)O2` (stereo unspecified): the growth was 86.3%.
The result for `CN(C)CCCN1c2ccccc2Sc2ccc(C(F)(F)F)cc21` reads 44.4%; that for `CNC(=O)c1cc(Oc2ccc(NC(=O)Nc3ccc(Cl)c(OC4CCCCC4)c3)c(F)c2)ccn1`, 40.7%; that for `O=C(Nc1cccc(F)c1)Nc1cccc(Cl)c1`, 78.6%.
For the compound `CCN(CC)CC(O)CNc1ccnc2cc(Cl)c(Cl)cc12` (stereo unspecified), the growth is 84.3%.
`CCCCCCOc1ccc(/C=C/C(=O)c2ccc(B(O)O)cc2)cc1`: the growth is 81.2%.
On to `CC1(C)CC(OCCCC[P+](c2ccccc2)(c2ccccc2)c2ccccc2)CC(C)(C)N1O`, for which the growth is 6.29% (active).
In the case of `Fc1cc(-c2ncc(-c3cc(F)c(F)c(F)c3)c(NC3CCCCCC3)n2)cc(F)c1F`, the growth was 102%.
The result for `COc1c(C)c(C)c(OC)c2c1[nH]c(=O)c1c3cccnc3cn21` reads 111%; that for `CC1(C)CCc2cc(-c3ccn(S(=O)(=O)c4ccc(Cl)cc4)n3)ccc2O1`, 86.6%.
In the case of `O=C(NC1CCCC1)c1ccc(N2CCC(NCc3cccc(C(F)(F)F)c3)CC2)cc1` it was 95.2%.

Values taken from PubChem BioAssay (NCI).
